Experimental findings from PubChem BioAssay (Tox21) are described below.

Values joined by “and” are separate entries in the source; they are usually repeats but may differ in a detail not shown here. Equal values may be shown once. Inconclusive results are not listed. Where a call stands in place of a potency, no number is given. Some compounds were tested as several samples or in several runs, with calls that do not always agree. Active and inactive are the calls of the source. The call rests on the fitted dose curve; in most records, active means well fitted cell-killing curve with a large enough effect in the repeat runs; inconclusive means weak or mixed curves; inactive means flat fitted curve, though single readings scatter.
Potency means the concentration at half of the fitted maximal effect.

The nature of the assay: qHTS assay to identify small molecule antagonists of the estrogen related receptor (ERR) signaling pathway from Tox21 library - cell viability counter screen (AID 1224834). Further: nearly all actives have a fitted effect of over 30% in size. As to conditions: ERR reporter cells viability, CellTiter-Fluor, 17.5 h; series mostly up to 92.4 µM; viability change, negative = cytotoxic: at the top concentration. An excerpt: National Center for Advancing Translational Sciences [NCATS]
NIH Chemical Genomics Center [NCGC]
U.S. Environmental Protection Agency [EPA]
National Institutes of Environmental Health Sciences [NIEHS]
National Toxicology Program [NTP]
U.S. Food and Drug Administration [FDA]
Estrogen related receptors (ERRs), the first orphan nuclear receptors discovered, play an important role in the control of cellular energy metabolism. ERRs are required for high-energy production in response to the environmental challenges. ERR-alpha was also identified as an adverse marker for breast cancer progression; ERR-alpha-positive tumors have a poor prognosis. To screen and to identify environmental compounds that perturb the ERR signaling pathways could provide valuable information for potential therapeutic or preventive measures in the treatment of metabolic disease. To differentiate true ERR antagonists or agonist from cytotoxic substances, the assay is multiplexed with cell viability assay.
Tox21 Assay Protocol Summary:
The ERR cells were dispensed at 2,000 cells/5 ul/well in 1536-well white plates using a Multidrop dispenser. After the assay plates were incubated at a 37 C/5% CO2 incubator for 6 hours, 23 nL of compounds dissolved in DMSO, positive and negative controls or DMSO only was transferred to the assay plate by a pin tool. The plates were incubated at 37 C for 17.5 hours. 1 ul/well of CellTiter-Fluor reagent was added into the assay plates using a Flying Reagent Dispenser. After 30-minute incubation at 37 C/5% CO2, the fluorescence intensity in the plates was measured using a ViewLux plate reader.
A general note: Quantitative high-throughput screening tests each substance at several concentrations.
As to `NCc1cccnc1`, the Potency result is “inactive”.

Take `O=C1C=CC(=O)C=C1`: the Potency result was “inactive”.

As for `C#C[C@]1(O)CC[C@H]2[C@@H]3CCC4=CC(=O)CC[C@]4(C)[C@H]3CC[C@@]21C`, the Potency result is “inactive”.

Consider `CCCCN(CC)c1c([N+](=O)[O-])cc(C(F)(F)F)cc1[N+](=O)[O-]`, for which the Potency entry was “inactive”.

As to `c1nc[nH]n1`, the Potency result is “inactive”.

For the compound `CC(C)=CC1C(C(=O)OCc2coc(Cc3ccccc3)c2)C1(C)C` (stereo not given), the Potency result is “inactive”.

On to `O=C(NC(=O)c1c(F)cccc1F)Nc1ccc(Cl)cc1`, for which the Potency entry is “inactive”.

For `c1ccc(-c2cccc(-c3ccccc3)c2)cc1`, the Potency entry is “inactive”.

Turning to `CCCCN(CCCC)N=O`, the Potency entry was “inactive”.

`c1ccc(NNc2ccccc2)cc1`: the Potency entry was “inactive”.

Turning to `Cc1c(COC(=O)[C@@H]2[C@H](/C=C(\Cl)C(F)(F)F)C2(C)C)cccc1-c1ccccc1`, the Potency entry is “inactive”.

On to `CC1(C)C(C=C(Cl)Cl)C1C(=O)OC(C#N)c1cccc(Oc2ccccc2)c1` (stereo not given), for which the Potency entry was “inactive”.

Take `Oc1cc(Cl)ccc1Cl`: the Potency entry was “inactive”.

For the compound `Oc1c(Cl)c(Cl)c(Cl)c(Cl)c1Cl`, the Potency entry was “inactive”.

For the compound `O=C(O)CC[N+](=O)[O-]`, the Potency result was “inactive”.

For `CCCCC(CC)COC(=O)Cl` (stereo not given), the Potency entry is “inactive”.

In the case of `c1ccc(P(c2ccccc2)c2ccccc2)cc1`, the Potency result was “inactive”.

On to `CCCCCCCCCCCOC(=O)c1ccccc1C(=O)OCCCCCCCCCCC`, for which the Potency result was “inactive”.

As for `Nc1ccc(Cl)c(Cl)c1`, the “viability change, negative = cytotoxic” value is -5.28% (inactive).

As for `Oc1ccc(-c2ccccc2)cc1`, the “viability change, negative = cytotoxic” value is -8.72% (inactive).

In the case of `O=C(O)C(F)(F)C(F)(F)C(F)(F)C(F)(F)C(F)(F)C(F)(F)C(F)(F)F`, the Potency entry was “inactive”.

For the compound `CCCCCCOC(=O)c1ccccc1C(=O)OCCCCCC`, the Potency entry is “inactive”.

On to `CCC(C)c1ccc(O)cc1` (stereo not given), for which the Potency result is “inactive”.

In the case of `COc1ccc(C=O)cc1`, the Potency entry is “inactive”.

Take `CCN(CC)C(=O)SCc1ccc(Cl)cc1`: the Potency entry is “inactive”.

On to `N#CC(Br)Br`, for which the Potency entry is “inactive”.

Turning to `CCN(CC)N=O`, the Potency result was “inactive”.

Consider `C=CC(=O)OCCO`, for which the Potency entry is “inactive”.

As to `O=C(CCl)c1ccccc1`, the Potency entry is “inactive”.

For the compound `Cc1ccccc1[N+](=O)[O-]`, the Potency result was “inactive”.

As for `CCC(C)c1cc([N+](=O)[O-])cc([N+](=O)[O-])c1O` (stereo not given), the Potency result is “inactive and 19.3 µM (active)”.

Consider `CCC(C)(C)c1ccc(O)cc1`, for which the Potency result was “inactive”.

With `Nc1c(Cl)cc([N+](=O)[O-])cc1Cl`, the “viability change, negative = cytotoxic” value was -10% (inactive).

With `N#CCCCl`, the Potency result is “inactive”.

Regarding `CCCCOCCOP(=O)(OCCOCCCC)OCCOCCCC`, the “viability change, negative = cytotoxic” value is -12% (inactive).

In the case of `CC(C)C(=O)OCC(C)(C)C(OC(=O)C(C)C)C(C)C` (stereo not given), the Potency entry is “inactive”.

As to `ClC1C(Cl)C(Cl)C(Cl)C(Cl)C1Cl` (stereo not given), the Potency entry is “inactive”.

With `N[C@@H](Cc1ccc(N(CCCl)CCCl)cc1)C(=O)O`, the Potency entry is “inactive”.

As to `COP(=O)(OC)OC`, the Potency entry is “inactive”.

For the compound `Nc1ccc(-c2ccc(N)c(N)c2)cc1N`, the Potency is 48.4 µM (active).
